# Assay results published in the supplement of paper PMC12632987.
# T1: FBXL12, Q9NXK8
# T1 chain: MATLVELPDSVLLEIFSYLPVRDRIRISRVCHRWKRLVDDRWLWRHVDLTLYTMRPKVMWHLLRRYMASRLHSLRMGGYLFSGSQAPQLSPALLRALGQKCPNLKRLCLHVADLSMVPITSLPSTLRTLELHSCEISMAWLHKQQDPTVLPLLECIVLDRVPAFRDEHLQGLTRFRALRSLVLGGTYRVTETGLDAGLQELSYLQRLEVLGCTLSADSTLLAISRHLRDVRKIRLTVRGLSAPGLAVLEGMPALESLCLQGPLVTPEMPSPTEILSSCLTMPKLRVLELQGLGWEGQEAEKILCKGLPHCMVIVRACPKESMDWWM
# B1: FBXL12_hotspot_9_111 (protein)
# chain: SSILVVAHVTTAETADSTLETAEAVTRGLAEHHDEVKVLIVVTDPENADEMAAKAEAVAERLEAEHPNVTATVVRAPDEAAGRAAIEAAEAAFLAEADAA
# B2: FBXL12_hotspot_127_8 (protein)
# chain: SDIEVRVSVPTYQSYRYAVAILLEMLKIDVKNGGKNVEKLLEQLKALMEDAAKHLPKEDVLELLDEAIKSLKELKKESPEHKELFDKAIKYLEKLRKEVE
# B3: FBXL12_hotspot_9_119 (protein)
# chain: KVLVIYERIENPEDVEPAIERAIEYARAAAEAGWKVIVVFSAANPEIAEHTRRLLETRFGEEVAELEARGARIVVRDNEEEAEETKERLLREALEEEDRE
# B4: FBXL12_hotspot_9_122 (protein)
# chain: RIVVISEFVESPEEVEPVVRRAVEYAEAAAAAGWRVIIVIAAASPEVAEHARRVLEERFGERVARLRAAGARIEVRASREEAERAKRELLEEALAEEDAA
# B5: FBXL12_hotspot_134_9 (protein)
# chain: RTVVVIVSANGVSDAQARAAVDRAETIIAGLRAAGHRVLFVLVLSLADAAVGDALVARARAAAAAHGAEVVAAENVPAADFEAVLAAARARALARLDELE
# B6: FBXL12_hotspot_9_117 (protein)
# chain: KTVIIGVVAATPEAARSTLAVAREIARGLAEAGIKVHVIMAASSEETREEVLAIFREAGAEIQAELADKGVKVRVAETMEEYERLKAEVLEEIDREEEEE
# B7: FBXL12_hotspot_9_123 (protein)
# chain: MIVVIRENVKREEDIEPALRRAVAYAEAAAEAGWRVILVFSASSEELKEKAKEILETKLGERVARLKARGARIVVTATEEEAERKKRELLEEALREEDEA
# B8: FBXL12_hotspot_81_97 (protein)
# chain: KELDIVLSQQVQPGDTVEQVRAGLQYQVDLVEAAKAAGVKIRSITVRFSIDTSAFSPEEIEAILAAVEEARARIEALAKEAGAKLIDESAAAIAAVRAAL
# B9: FBXL12_hotspot_9_106 (protein)
# chain: MTILVTAYFEEESTIETTLKYALEIALGLAKAGHKVKVLIGAANEELLKKAKEILETKLKEIVEELKKLGVEIILVDSKEEYEKKKEELLKEAEEEEKEA
# B10: FBXL12_hotspot_9_107 (protein)
# chain: KTVLVTAYFEKEETVETTLKYAMEIALGLAEAGHKVRVLIGAKNEEILKKAKEILETKLKETVERLKELGVEIIFVSSEEEYEKKKKELLEEMEKEEEEA
# B11: FBXL12_hotspot_82_99 (protein)
# chain: SIAIIGLVNRPPETAVASLRNTADTIITLVEGAREAGVEVVRAVLVVHADPETRAEAERLRPRLEAAGVEVHLEATSAAADARAEAIRAAIEARFAAEDA
# B12: FBXL12_hotspot_9_113 (protein)
# chain: RILVLSAFAETKEEAEEKLARIREWARAAAAAGWDVIIVVAASTEEVAEYARRLLEELEAELRAAYPDVRVRVDVRLTREEAEETKARLLAEALEEEDRR
# B13: FBXL12_hotspot_82_98 (protein)
# chain: MISIIGLVNRPPETAVESLRNTAETMIAIVEGARAAGVEVERAVLVVRADPETRAVAEELRPRLEAAGIEVHLKETSEEALATKEAILEEIERRWEEEEE
# B14: FBXL12_hotspot_95_101 (protein)
# chain: MRRVIILVRQAVTAENIESAIQAIERAAAIARGLRAAGVEVKLIVVAHAPDEETRARIEAAVERHRDVIDEFVLEETEEAMEEKAEELLEEALEEIDEAE
# B15: FBXL12_hotspot_9_118 (protein)
# chain: RVLVISEYVRSEAEVEPAIARALAYARAAADAGWRVIVVISAASPAIAAHARRLLATRYGEEVAELRARGARIVVRDSRAAAEAEKARLLAEALAAEDAA
# B16: FBXL12_hotspot_9_125 (protein)
# chain: RHVIISVTARTEEELREKIDRALDYAEAAAAAGWKVHLIVSGLSPELLAAAKELLATEHAERVAALKAAGAEIHLKETVEEGEALKAEILAEIEEEAERE
# B17: FBXL12_hotspot_9_114 (protein)
# chain: RVLVLSFFAETREEAERELARMEEWARAALAAGWDVLIVVAAATEEVAAHARELLARMEAALRAAYPDRRVRVAVALTREAAAAAKAALLAELLAEADAA
# B18: FBXL12_hotspot_9_112 (protein)
# chain: MTVILGVYAETEEELRRKLERALEYAEAALEAGWEVHIVVGAATPELAEAARRLLEEELGERVAELRARGAVIRVEETFEAARARREEIREEIERRAEEE
# B19: FBXL12_hotspot_9_124 (protein)
# chain: MHVIISQYAETEEEARRQIERALEYAKAAAEAGWKVTVIFSASTEELKEFIEELLETEYAEEVAELKAKGVEIHVVETEEEAERLKEEILEEIEEEAEEE
# B20: FBXL12_hotspot_9_120 (protein)
# chain: RIVVIHEFLESLEDVGPRLTRAVDIAETAADAGWKVILVFSAASPEVAAAARRYLAEELGERVAALEARGAVIRVAESREEAERIKRELLEEALREEDEA
# B21: FBXL12_hotspot_9_109 (protein)
# chain: RTRVVVGVVTSPETADSTLAMLRAVTSGLSRHDDRVHVLIVVQDPANRDALLARAEAVAAELEAEHPNVRVRVVAAPDEEAAEAARAAFLAEVDAEEAAA
# B22: FBXL12_hotspot_9_108 (protein)
# chain: MLRILVATVSSLETAGPTIETAAAIARGLVAAGHRVRVIFISANAETGEEMLALARERLGALAAEEGRVTVVLRLAENEEEAEEIKEELLEEALEEVDRA
# B23: FBXL12_hotspot_95_100 (protein)
# chain: RRVVVVVFRHLVTPESAETVRQGVARFKAIVEGLRAAGVEVVAVLVLSYEDEESRALAEELKAEAAPLLDYAHLAPTREAAEAAYAELKARALAEADRLE
# B24: FBXL12_hotspot_95_102 (protein)
# chain: QRKVVVVYRHTVTPENLEQALAGLRRAKEIVEGLKAAGVEVYAVVAVSAETEEQRAQLEAEAEKVAKAADYALVEILLGATPEEVEERAEEMLEEVLKKI
# B25: FBXL12_hotspot_9_103 (protein)
# chain: MTVLVVGRATTPESVRTTVRTAVEIAEGLVAAGHEVVLILYAADPEVAEVLRRTVEEEFGERVAALRAAGARVVVAPDLEAGERAKREALEEIERREEEE
# B26: FBXL12_hotspot_9_121 (protein)
# chain: RIVVIRQFIESEEEVGPTVRRAVAYARAAADAGWRVIIVISAASPEVAEAARRVLEEELGEEVAELRARGARIVVTSSREEAERKKAELLEAALAEEDAA
# B27: FBXL12_hotspot_9_104 (protein)
# chain: KHIVIVASASTREAFLNSARTALEIAIGLAKAGHKVTVILHHTRPETAEEARAAVKKELAELIEEAKELGIEIRFAATEEELERLLEEALREADEEEERE
# B28: FBXL12_hotspot_9_115 (protein)
# chain: RTILVVASANTVERVRSTLETALKISIGLAEAGHKVILLIAAATEEVLEKAKELLETELKPLVEKLKELGVEVKEPVLYEEAEPLKEEILEEIDEEEEEE
# B29: FBXL12_hotspot_9_105 (protein)
# chain: KHIIVVASAATKEAFLNSSRTALEIAIGLAKAGHKVTVILSYDDPEKFEEWRAALEEELKELLEEAKELGIKIHYAPSPEEKERILEEVLEEHDEEEEEE
# B30: FBXL12_hotspot_9_110 (protein)
# chain: SSILVIAHVTTRETADTTLATARAVTTGLAAHHDRVDVLIVVSDPEHADEMAALAEATAAELEAEHPNVRAEVVRAPDEAAGRAAIEAREAEFLAAAAEE
# B31: FBXL12_hotspot_109_7 (protein)
# chain: MTVIVGGLATRPEHAERTARYVLTITRGLLAAGHRVRVVLAGTEESREILEAAAAELRALGAEVTLVVAETPEEARALYEERLAEAEEELDEEEEEEEEE
# B32: FBXL12_hotspot_9_116 (protein)
# chain: KTVVVLARALRVETVESTLRTALEIAIGLAKAGVKVHLVIGAADEEVLAKARELLATRLAPLVEEARALGVEVHEPALYEEAEALVEEILEEIDEEEEEE
# Target: T1, FBXL12, Q9NXK8
# Test: median log2 fold change of GCK-ALFA target abundance (FLAG IP / Myc IP barcode read proportion) (log2 ratio); each designed protein is fused to an ALFA-tag nanobody in HEK293 cells to bring the named protein to FLAG-tagged glucokinase (GCK); Myc marks an untargeted standard; higher = target protein stabilised (more abundant)
# Conditions: target protein: 3xFLAG-MCP-GCK-ALFA reporter; HEK293 landing pad (RPLP)
# Protocol: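 LABEL-seq trans screen in HEK293 landing-pad cells. Each de novo designed 100-aa effector handle, binding the indicated effector (E3 ligase, DUB or autophagy protein), is fused to a constant NbALFA target handle and induced with 2 ug/mL doxycycline. A FLAG-MCP-GCK-ALFA target and a Myc-MCP standard reporter were transfected, and after 48 h circRNA barcodes were recovered by anti-FLAG and anti-Myc IP and sequenced. The value is the median across barcodes (at least 3 per design) of log2(FLAG/Myc read-proportion ratio), with the two transfection replicates pooled. Negative values mean degradation and positive values mean stabilisation of the target.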
row,Binder,median log2 fold change
1,B1,0.154
2,B2,-0.133
3,B3,0.0418
4,B4,0.0626
5,B5,0.11
6,B6,0.0889
7,B7,-0.0307
8,B8,0.149
9,B9,-0.24
10,B10,0.196
11,B11,0.0901
12,B12,-0.106
13,B13,0.108
14,B14,-0.00895
15,B15,-0.563
16,B16,0.23

row,Binder,median log2 fold change
1,B17,-0.157
2,B18,-0.276
3,B19,-0.161
4,B20,-0.0369
5,B21,0.0457
6,B22,-0.0498
7,B23,-0.315
8,B24,0.243
9,B25,0.0779
10,B26,-0.228
11,B27,0.00127
12,B28,0.00902
13,B29,0.136
14,B30,-0.0129
15,B31,0.117
16,B32,0.0101
